HP1b binding inh: HTS for Inhibitors of HP1-beta Chromodomain Interactions with Methylated Histone Tails | AlphaScreen HP1-beta / biotin-H3K9me3 peptide binding | Potency, µM (doses to about 114 µM), hits mostly inhibitors | Chromobox protein homolog 1 (Homo sapiens), P83916 | 0.56% of 390,000 active; further: nearly all actives have a fitted effect of over 70% in size
Target sequence (P83916 whole entry, looked up): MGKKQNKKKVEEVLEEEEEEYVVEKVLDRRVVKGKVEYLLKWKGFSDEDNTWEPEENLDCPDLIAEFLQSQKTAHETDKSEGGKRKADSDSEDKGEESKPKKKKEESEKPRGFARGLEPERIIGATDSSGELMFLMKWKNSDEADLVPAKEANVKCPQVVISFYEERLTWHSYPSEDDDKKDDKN
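HP1-beta protein (50 nM final) preincubated 30 min at room temperature with biotinylated H3(1-18)K9me3 peptide (50 nM) in PBS pH 7.4, 0.01% Tween-20, then compound added for 30 min. AlphaScreen streptavidin donor/nickel chelate acceptor beads (10 ug/mL final), 30 min dark, luminescence read.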
JMJD2A Tudor: qHTS Assay for Inhibitors of JMJD2A-Tudor Domain; Lysine-specific demethylase 4A (Homo sapiens), O75164; AlphaScreen JMJD2A-Tudor / H3K4me3 peptide binding; Potency, µM (series often up to 114 µM), hits mostly inhibitors; 4.4% of 390,000 active; further: nearly all actives have a fitted effect of over 50% in size
BAZ2B block: qHTS Assay for Inhibitors of BAZ2B; Bromodomain adjacent to zinc finger domain protein 2B (Homo sapiens), Q9UIF8; AlphaScreen BAZ2B-H3K14Ac peptide displacement; Potency, µM (titrated, usually from 114 µM), actives largely listed as inhibitors; 4.4% of 360,000 active; AID 504333, 2011; further: nearly all actives have a fitted effect of over 60% in size
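BAZ2B (50 nM) with biotin-H3(5-23)K14Ac peptide (50 nM) in PBS pH 7.4, 0.01% Tween-20, preformed 30 min, then compound 30 min at room temperature; top concentration 110uM. AlphaScreen streptavidin donor/nickel chelate acceptor beads (10 ug/mL final), 20 min dark, signal read.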
L3MBTL1 block: qHTS Assay for the Inhibitors of L3MBTL1. Potency, µM (highest dose often 57.1 µM), actives largely listed as inhibitors. 0.66% of 230,000 active. AID 485360, 2010. AlphaScreen L3MBTL1–H3K9me1 peptide binding. Lethal(3)malignant brain tumor-like protein 1 (Homo sapiens), Q9Y468; further: nearly all actives have a fitted effect of over 60% in size
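Displacement of a biotinylated histone H3(1-15) peptide monomethylated at Lys9 (75 nM) from L3MBTL1 (50 nM) was measured by AlphaScreen after a 30 min room-temperature compound incubation; cefsulodin titration served as intraplate control.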
G9a block: qHTS Assay for Inhibitors of Histone Lysine Methyltransferase G9a; G9a H3K9 monomethylation, AlphaScreen, 2 h; AID 504332, 2011; Histone-lysine N-methyltransferase EHMT2 (Homo sapiens), Q96KQ7; 8.8% of 350,000 active; Potency, µM (highest dose often 102 µM), usual class: inhibitors; further: nearly all actives have a fitted effect of over 75% in size
Target sequence (Q96KQ7 913-1193 limits assumed): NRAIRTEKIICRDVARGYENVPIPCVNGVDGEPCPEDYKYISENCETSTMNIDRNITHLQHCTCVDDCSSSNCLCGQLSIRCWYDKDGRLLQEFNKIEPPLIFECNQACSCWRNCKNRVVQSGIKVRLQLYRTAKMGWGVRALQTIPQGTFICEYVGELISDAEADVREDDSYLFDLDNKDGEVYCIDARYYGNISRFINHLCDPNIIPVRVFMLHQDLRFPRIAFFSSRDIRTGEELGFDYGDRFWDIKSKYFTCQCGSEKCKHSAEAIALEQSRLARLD
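Quantitative HTS format: methyltransferase activity on a biotin-tagged H3K9 peptide is measured by AlphaScreen, using a rabbit anti-monomethyl-H3K9 antibody with streptavidin donor and anti-IgG acceptor beads. Final levels are 20 nM enzyme, 500 nM peptide, 20 uM SAM; 2 h RT.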
Hits are given with their value; . = inactive; ? = inconclusive; / = not tested or not shown; [ ] = another dose, or the depositor's remark. In the library only some 11% were active in any assay of this set; here they are far more common. The call rests on the fitted dose curve; in most records, active means well fitted inhibition curve with a large enough effect; inconclusive means small, poorly fitted or top-dose-only effect; inactive means no such curve, though single readings can be large or run the other way.

SMILES | HP1b binding inh | JMJD2A Tudor | BAZ2B block | L3MBTL1 block | G9a block
O=C(Cn1c(=O)oc2cc(S(=O)(=O)N3CCCCCC3)ccc21)Nc1cccc(C(F)(F)F)c1 | . | . | . | / | .
COc1ccc(OC)c([N+](=O)[O-])c1C(N)=O | ? | 50µM | 50µM | ? | 32µM
O=[N+]([O-])c1cccc(-c2ncc3ccccn23)c1 | . | . | ? | . | .
COc1ccc(-n2c(-c3ccc(Cl)cc3)cc3c2CC(C)(C)CC3=O)c(OC)c1 | ? | 14µM | 11µM | / | 13µM
CCOc1cc2[nH]c(=S)n(CC3CCCO3)c(=O)c2cc1OCC (stereo unspecified) | . | ? | . | . | ?
CC(C)(C)c1ccc(C2Sc3ccccc3NC3=C2C(=O)c2ccccc23)cc1 (stereo unspecified) | ? | 25µM | 8.9µM | / | 10µM
Cc1ccc(-n2c(=O)c3cccnc3n2CC(=O)Nc2cccc(C)c2C)cc1 | . | . | . | / | ?
C=CCNC(=O)c1ccccc1NC(=O)c1ccccc1N(C)S(C)(=O)=O | . | . | . | . | 50µM
COc1ccc(C(=O)CN2CCN(S(=O)(=O)c3ccc(C(C)C)cc3)CC2)cc1 | . | . | . | / | .
CCN(CC)c1ccc(NC(=O)CSc2nnc(N)s2)cc1C | . | . | . | / | 56µM
COc1ccc(Nc2ncnc3c2nc2n3CCCCC2)cc1 | . | . | . | / | .
Cc1ccc(/C=C2\SC(=S)N(CCCC(=O)Nc3cccc(C(=O)O)c3)C2=O)cc1 | ? | 39.8µM | . | / | .
COc1ccc(-c2nnc(SCC(=O)c3ccc([N+](=O)[O-])cc3)o2)cc1OC | . | . | . | / | .
CN1c2ccccc2Sc2cc(N)ccc21 | ? | 31.6µM | 28.2µM | ? | 1.12µM
CCc1nnc(NS(=O)(=O)c2ccc(NCc3cc(Br)ccc3O)cc2)s1 | . | . | . | / | /
C#CCOCCOCCOCCNc1nc(N2CCN(C(=O)[C@H](CCC(=O)O)n3cc(C(N)CO)nn3)CC2)nc(N2CCN(C(=O)[C@H](CCC(=O)O)n3cc(C(N)CC(C)C)nn3)CC2)n1 (stereo partly specified) | / | / | 20µM | / | ?
Cc1ccc(CSC2=Nc3ccccc3C3=NC(CCC(=O)NCCc4ccccc4)C(=O)N23)cc1 (stereo unspecified) | . | . | . | / | ?
C/C(=N\NC(=O)c1cccc(Br)c1)c1ccccn1 | . | 22.4µM | 3.55µM | / | .
CC(=O)Nc1ccc(S(=O)(=O)NC2=C(N3CCN(Cc4ccccc4)CC3)C(=O)c3ccccc3C2=O)cc1 | 31.6µM | 35.5µM | 20µM | / | ?
S=c1[nH]nc(-c2cccnc2)n1Cc1ccccc1 | . | 8.9µM | . | .[11.4 µM] | 1.3µM
CCOc1ccc(/C(O)=C2/C(=O)C(=O)N(c3nc(C)c(C)s3)C2c2ccco2)cc1 (stereo unspecified) | . | ? | . | . | 44.7µM
CC(CN1CCC(O)CC1)c1ccccc1 (stereo unspecified) | ? | 2.8µM | ? | . | /
C=CCNc1oc(Cc2cccc3ccccc23)nc1C#N | . | ? | 50µM | / | 50µM
COc1cccc(CC2(CO)CCCN(Cc3cc(F)ccc3-n3cccn3)C2)c1 (stereo unspecified) | . | . | . | . | ?
O=C(CSc1nnc(-c2cccnc2)s1)Nc1ccnc2ccccc12 | . | . | . | . | ?
SMILES | HP1b binding inh | JMJD2A Tudor | BAZ2B block | L3MBTL1 block | G9a block
CC(C)c1ccc(Nc2c(-c3ccccc3O)nc3cnccn23)cc1 | . | ? | ? | / | ?
CN1/C(=C/C=C(C#N)C#N)C(C)(C)c2ccccc21 | . | . | . | . | /
CCN(CC)c1ccc(/C=N/NC(=O)OC(C)(C)C)cc1 | . | . | ? | . | 50µM
CCNS(=O)(=O)c1ccc(NC(=S)NCc2ccco2)cc1 | . | . | . | . | 14µM
Cc1ccc2nc3c(c(N)c2c1)CCN3c1ccccc1 | ? | 0.794µM | 56.2µM | . | 17.8µM
CC(C)c1ccc2oc(=O)cc(CN3CCCCC3)c2c1 | . | . | . | / | 70.8µM
Cc1cc2c(s1)c1cnn(Cc3cccc(Br)c3)c(=O)c1n2C | / | . | / | / | /
Cc1ccc(NC(=O)NCC(c2ccccc2)N(C)C)cc1 (stereo unspecified) | . | . | . | / | .
COc1ccc(C2Nc3ccc(NC(=O)CO)cc3C(=O)N2Cc2cccc(Cl)c2)cc1COc1ccc(NC(C)=O)cc1 (stereo unspecified) | . | 56µM | / | / | /
CCOc1ccc2nc(SCC(=O)NCc3ccccc3)[nH]c2c1 | . | . | . | .[2.29 µM] | .[0.501 µM]
CCOC(=O)c1c(-c2ccc(C)c(C)c2)csc1NC(=O)C1CC=CCC1C(=O)O (stereo unspecified) | . | . | . | / | .
CCOc1ccc(/C=N/NC(=O)CN2CCSCC2)cc1 | ? | 2µM | 50.1µM | . | 10µM
CCCCC(=O)NC(c1ccc(Cl)cc1)c1ccc2cccnc2c1O (stereo unspecified) | . | 56µM | / | / | /
CCC(=O)Nc1ccc(CC)cc1-c1nc2ccccc2n(CC(=O)Nc2ccccc2C)c1=O | . | . | . | / | .
O=c1c(C=Nc2ccc(Cl)cc2)c[nH]n1-c1cccc(Cl)n1 | . | 25.1µM | . | . | .[12.7 µM]
CCOc1cc(/C=C(\C#N)C(=O)Nc2ccc(OC)cc2)ccc1OCc1cc(=O)n2nc(CC)sc2n1 | . | . | . | / | .
C/C(=N\NS(=O)(=O)c1ccc(C)c([N+](=O)[O-])c1)c1cccs1 | . | . | / | . | 31.6µM
O=C(Cn1ncc2c1-c1ccccc1OC2)N1CCN(c2ccccc2)CC1 | . | . | . | / | .
CCOC(=O)CSc1ccc2nnc(-c3cccnc3)n2n1 | . | . | . | . | 18µM
COc1ccc(N2CC(C(=O)Nc3ccc([N+](=O)[O-])cc3Br)CC2=O)cc1 (stereo unspecified) | . | . | . | / | ?
CCOc1ccc(S(=O)(=O)N(C(=O)c2ccco2)c2cc3sc(=O)oc3c3ccccc23)cc1 | ? | ? | ? | . | 1.4µM
O=C(N/N=C/c1sc2ccccc2c1O)c1cccc2ccccc12 | . | 79µM | 45µM | . | .
O=C(CSc1nc2ccccc2n1Cc1cccc(Cl)c1)N1CCN(c2ccc(F)cc2)CC1 | . | . | . | / | .
O=C(NCc1ccccc1)c1ccc(/C=N/O)nc1 | . | 7.94µM | 56.2µM | . | 10µM
COc1ccc(-c2nc(CSCC(=O)NCCC(C)C)c(C)o2)cc1OC | . | . | . | / | .
COc1ccc(-c2nn(C)c3sc(C(=O)N4CCN(c5cccc(Cl)c5)CC4)cc23)cc1OC | . | . | / | / | ?
CC(C)OC(=O)c1c(NC(=O)c2cccc(C(F)(F)F)c2)sc2c1CCCC2 | . | . | . | / | ?
Cc1ccc(SCCCn2cncn2)cc1 | . | 45µM | ? | / | .[12.7 µM]

Bioassay records as filed in PubChem.
